# Measured values published in PubChem BioAssay (EPA / NIEHS).
# Calls of active or inactive are those of the source. Rule for the calls: active = hit-call score of the fitted dose curve at least 0.9, where 1 is the maximum; inactive = score below 0.9.
# Read-out: Cyclin Dependent Kinase Inhibitor 1A (CDKN1A), CDKN1A (gene 1026)
# Assay: LTEA_HepaRG_CDKN1A: Life Technologies and Expression Analysis (LTEA) Assay for Cyclin Dependent Kinase Inhibitor 1A (CDKN1A) using HepaRG (AID 2283450)
# Details: mRNA level, 48 h; actives raise or lower the signal
# Procedure, shortened: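 Read-out is CDKN1A mRNA by TaqMan qRT-PCR, normalized to three housekeeping genes and fitted in both directions against the DMSO baseline. Human HepaRG cells were treated 48 h with test chemicals up to 100 uM in half-log steps, 0.5% DMSO.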
Structure (SMILES),outcome,AC50
O=c1c(-c2ccc(O)cc2)coc2cc(O)ccc12,inactive,
Oc1cccc(O)c1,inactive,
O=[N+]([O-])c1ccc(O)cc1,inactive,
CCC(=C(c1ccc(O)cc1)c1ccc(OCCN(C)C)cc1)c1ccccc1,inactive,
C#C[C@]1(O)CC[C@H]2[C@@H]3CCC4=CC(=O)CC[C@@H]4[C@H]3CC[C@@]21C,inactive,
COC(=O)CCCCC(=O)OC,inactive,
CCCCCCCCCCCCc1ccccc1S(=O)(=O)O,inactive,
CC(=O)CC(C)(C)O,inactive,
C[C@@H]1C[C@H]2[C@@H]3CCC4=CC(=O)C=C[C@]4(C)[C@@]3(F)[C@@H](O)C[C@]2(C)[C@@]1(O)C(=O)COP(=O)(O)O,inactive,
CC1=C(/C=C/C(C)=C/C=C/C(C)=C/C(=O)O)C(C)(C)CCC1,inactive,
O=C(O)c1ccccc1C(c1ccc(O)cc1)c1ccc(O)cc1,inactive,
Nc1cccc2c(N)cccc12,inactive,
CC(O)CO (configuration not stated),inactive,
c1ccc2c(c1)ccc1ccccc12,inactive,
CCCCCCCCOC(=O)CCCCCCCCC(=O)OCCCCCCCC,inactive,
Oc1cc2ccccc2c2ccccc12,inactive,

Structure (SMILES),outcome,AC50
CC(C)(C)c1cccc(C(C)(C)C)c1O,inactive,
Cc1cc(C)c(O)c(C)c1,inactive,
CCN(CC)CCNc1ccc(CNC=O)c2sc3ccc(OC)cc3c(=O)c12,inactive,
Cc1cc(CCN2CCN(c3nsc4ccccc34)CC2)cc2c1NC(=O)CC2(C)C,,76.7 µM (active)
CN(C)C=O,inactive,
OC1CCCCC1,inactive,
CC(=O)NC1(c2cccc(F)c2)CCN(CC[C@@]2(c3ccc(Cl)c(Cl)c3)CN(c3ccccc3)C(=O)CO2)CC1,inactive,
CCCCCCCCCCCCN1CCCC1=O,inactive,
CCCCCCCCCCCCCCCS(=O)(=O)Oc1ccccc1,inactive,
N#C[C@@H]1CC(F)(F)CN1C(=O)CNC1CC2CCC(C1)N2c1ncccn1 (some centres not stated),inactive,
O=C(O)Cc1cc(I)c(Oc2cc(I)c(O)c(I)c2)c(I)c1,,33.5 µM (active)
CN1CCN(c2ccccc2/C=C2\SCCN(c3ccc(Cl)c(Cl)c3)C2=O)CC1,inactive,
CCCCC(CC)COC(=O)CCCCC(=O)OCC(CC)CCCC (configuration not stated),inactive,
CCCOC(=O)c1ccc(O)cc1,inactive,
CCCCCCC(=O)O,inactive,

# Read-out: Cyclin D1 (CCND1), CCND1 (gene 595)
# Assay: LTEA_HepaRG_CCND1: Life Technologies and Expression Analysis (LTEA) Assay for Cyclin D1 (CCND1) using HepaRG (AID 2283451);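 for AC50: differentiated human HepaRG liver cells in serum-free induction medium; TaqMan qRT-PCR transcript level normalised to ACTB GAPDH and POLR2A housekeeping genes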
# Details: mRNA level, 48 h; actives raise or lower the signal
# Procedure, shortened: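 HepaRG plated 48 h, medium switched to serum-free induction medium, chemicals added in duplicate (top 100 uM, half-log steps, 0.5% DMSO) for 48 h, cells lysed, RNA measured by TaqMan qRT-PCR.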
Structure (SMILES),outcome,AC50
O=c1c(-c2ccc(O)cc2)coc2cc(O)ccc12,inactive,
Oc1cccc(O)c1,inactive,
O=[N+]([O-])c1ccc(O)cc1,inactive,
CCC(=C(c1ccc(O)cc1)c1ccc(OCCN(C)C)cc1)c1ccccc1,inactive,
C#C[C@]1(O)CC[C@H]2[C@@H]3CCC4=CC(=O)CC[C@@H]4[C@H]3CC[C@@]21C,inactive,
COC(=O)CCCCC(=O)OC,inactive,
CCCCCCCCCCCCc1ccccc1S(=O)(=O)O,inactive,
CC(=O)CC(C)(C)O,inactive,
C[C@@H]1C[C@H]2[C@@H]3CCC4=CC(=O)C=C[C@]4(C)[C@@]3(F)[C@@H](O)C[C@]2(C)[C@@]1(O)C(=O)COP(=O)(O)O,inactive,
CC1=C(/C=C/C(C)=C/C=C/C(C)=C/C(=O)O)C(C)(C)CCC1,inactive,
O=C(O)c1ccccc1C(c1ccc(O)cc1)c1ccc(O)cc1,inactive,
Nc1cccc2c(N)cccc12,inactive,
CC(O)CO (configuration not stated),inactive,
c1ccc2c(c1)ccc1ccccc12,inactive,
CCCCCCCCOC(=O)CCCCCCCCC(=O)OCCCCCCCC,inactive,
Oc1cc2ccccc2c2ccccc12,inactive,

Structure (SMILES),outcome,AC50
CC(C)(C)c1cccc(C(C)(C)C)c1O,inactive,
Cc1cc(C)c(O)c(C)c1,inactive,
CCN(CC)CCNc1ccc(CNC=O)c2sc3ccc(OC)cc3c(=O)c12,inactive,
Cc1cc(CCN2CCN(c3nsc4ccccc34)CC2)cc2c1NC(=O)CC2(C)C,inactive,
CN(C)C=O,inactive,
OC1CCCCC1,inactive,
CC(=O)NC1(c2cccc(F)c2)CCN(CC[C@@]2(c3ccc(Cl)c(Cl)c3)CN(c3ccccc3)C(=O)CO2)CC1,inactive,
CCCCCCCCCCCCN1CCCC1=O,inactive,
CCCCCCCCCCCCCCCS(=O)(=O)Oc1ccccc1,inactive,
N#C[C@@H]1CC(F)(F)CN1C(=O)CNC1CC2CCC(C1)N2c1ncccn1 (some centres not stated),inactive,
O=C(O)Cc1cc(I)c(Oc2cc(I)c(O)c(I)c2)c(I)c1,,33.5 µM (active)
CN1CCN(c2ccccc2/C=C2\SCCN(c3ccc(Cl)c(Cl)c3)C2=O)CC1,inactive,
CCCCC(CC)COC(=O)CCCCC(=O)OCC(CC)CCCC (configuration not stated),inactive,
CCCOC(=O)c1ccc(O)cc1,inactive,
CCCCCCC(=O)O,inactive,

# Read-out: catalase (CAT), CAT (gene 847)
# Assay: LTEA_HepaRG_CAT: Life Technologies and Expression Analysis (LTEA) Assay for catalase (CAT) using HepaRG (AID 2283452);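 for AC50: TaqMan qRT-PCR signal normalized to ACTB GAPDH and POLR2A housekeeping genes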
# Details: mRNA level, 48 h; actives raise or lower the signal
# Procedure, shortened: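 HepaRG cells in serum-free induction medium, 0.5% DMSO vehicle, exposed 48 h in duplicate over 8 half-log concentrations from 100 uM. CAT mRNA measured by qRT-PCR, normalized to ACTB, GAPDH, POLR2A; bidirectional fit versus DMSO.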
Structure (SMILES),outcome,AC50
O=c1c(-c2ccc(O)cc2)coc2cc(O)ccc12,inactive,
Oc1cccc(O)c1,inactive,
O=[N+]([O-])c1ccc(O)cc1,inactive,
CCC(=C(c1ccc(O)cc1)c1ccc(OCCN(C)C)cc1)c1ccccc1,inactive,
COC(=O)CCCCC(=O)OC,inactive,
CCCCCCCCCCCCc1ccccc1S(=O)(=O)O,,88.9 µM (active)
CC(=O)CC(C)(C)O,inactive,
C[C@@H]1C[C@H]2[C@@H]3CCC4=CC(=O)C=C[C@]4(C)[C@@]3(F)[C@@H](O)C[C@]2(C)[C@@]1(O)C(=O)COP(=O)(O)O,inactive,
CC1=C(/C=C/C(C)=C/C=C/C(C)=C/C(=O)O)C(C)(C)CCC1,,9.37 µM (active)
O=C(O)c1ccccc1C(c1ccc(O)cc1)c1ccc(O)cc1,inactive,
Nc1cccc2c(N)cccc12,inactive,
CC(O)CO (configuration not stated),inactive,
c1ccc2c(c1)ccc1ccccc12,inactive,
CCCCCCCCOC(=O)CCCCCCCCC(=O)OCCCCCCCC,inactive,
Oc1cc2ccccc2c2ccccc12,inactive,
CC(C)(C)c1cccc(C(C)(C)C)c1O,inactive,
Cc1cc(C)c(O)c(C)c1,inactive,
CCN(CC)CCNc1ccc(CNC=O)c2sc3ccc(OC)cc3c(=O)c12,,17.5 µM (active)
Cc1cc(CCN2CCN(c3nsc4ccccc34)CC2)cc2c1NC(=O)CC2(C)C,,73.4 µM (active)
CN(C)C=O,inactive,
OC1CCCCC1,inactive,
CC(=O)NC1(c2cccc(F)c2)CCN(CC[C@@]2(c3ccc(Cl)c(Cl)c3)CN(c3ccccc3)C(=O)CO2)CC1,inactive,
CCCCCCCCCCCCN1CCCC1=O,inactive,
CCCCCCCCCCCCCCCS(=O)(=O)Oc1ccccc1,inactive,
N#C[C@@H]1CC(F)(F)CN1C(=O)CNC1CC2CCC(C1)N2c1ncccn1 (some centres not stated),inactive,
O=C(O)Cc1cc(I)c(Oc2cc(I)c(O)c(I)c2)c(I)c1,,45.4 µM (active)
CN1CCN(c2ccccc2/C=C2\SCCN(c3ccc(Cl)c(Cl)c3)C2=O)CC1,inactive,
CCCCC(CC)COC(=O)CCCCC(=O)OCC(CC)CCCC (configuration not stated),inactive,
CCCOC(=O)c1ccc(O)cc1,inactive,
CCCCCCC(=O)O,inactive,
